Drawing on the supplement of paper PMC10849652, this text covers log2 fold change for 13 molecules.

Of roughly 7,900 targets only a part is listed; those with a hit were picked by preference. About 0.6% of all pairs of compound and target were hits. Unmarked numbers belong to inactive results.

Common to all, as to test: log2 fold change, soluble protein after heating vs DMSO (PISA); higher = thermal stabilisation; K562 cells, 10 uM, 30 min; active = over 0.2 and 3.5 SD of the protein, either way, in both replicates (recomputed)
The target of one experiment is YAE1 (UniProt Q9NRH1). The gist of the method: (§1)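 Values are thermal stability changes relative to control samples and are taken from duplicates. They are stated as log2 fold changes. Before quantification by TMTpro 16plex LC-MS/MS with equalised channel sums, K562 cells at 2×10^6 cells/mL were treated with 10 μM compound for 30 min, heated in aliquots for 3 min across 48°C-58°C, pooled, extracted in PBS with 0.5% NP-40 at 4°C, and centrifuged at 21,000xg for 90 min to give the soluble supernatant.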

The target in a further experiment is YBX1 (UniProt P67809). The gist of the method: as §1
The next experiment concerns the target YES1 (UniProt P07947). The gist of the method:
as §1

The target in a further experiment is YIPF4 (UniProt Q9BSR8). A digest of the protocol: as §1
The target in the next experiment is YIPF5 isoform 3 (UniProt Q969M3). A digest of the protocol: as §1
Another experiment concerns the target YIPF6 (UniProt Q96EC8). A digest of the protocol: as §1
The next experiment addresses YLPM1 (UniProt P49750). The gist of the method: as §1
The target in a further experiment is YOD1 (UniProt Q5VVQ6). The gist of the method: as §1
Another experiment concerns the target YPEL5 (UniProt P62699). A digest of the protocol:
as §1

Sequence of YIPF6 (Q96EC8 whole entry, looked up): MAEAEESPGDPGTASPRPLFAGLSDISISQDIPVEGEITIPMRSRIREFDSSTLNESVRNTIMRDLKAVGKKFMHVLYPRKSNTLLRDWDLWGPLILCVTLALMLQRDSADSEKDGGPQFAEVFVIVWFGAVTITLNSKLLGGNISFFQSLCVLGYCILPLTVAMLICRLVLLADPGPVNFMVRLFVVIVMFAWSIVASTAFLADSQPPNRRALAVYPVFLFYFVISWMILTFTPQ
Sequence of YOD1 (Q5VVQ6 whole entry, looked up): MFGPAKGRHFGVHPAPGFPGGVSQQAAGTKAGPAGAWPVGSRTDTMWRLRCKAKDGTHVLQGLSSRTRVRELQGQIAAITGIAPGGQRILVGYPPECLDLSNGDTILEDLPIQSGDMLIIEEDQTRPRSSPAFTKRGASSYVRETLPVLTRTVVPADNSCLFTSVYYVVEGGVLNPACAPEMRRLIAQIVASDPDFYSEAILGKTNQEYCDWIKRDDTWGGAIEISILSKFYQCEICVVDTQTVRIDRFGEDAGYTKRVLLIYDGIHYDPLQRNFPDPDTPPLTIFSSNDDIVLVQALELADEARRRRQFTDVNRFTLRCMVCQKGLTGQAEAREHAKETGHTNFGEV
Sequence of YPEL5 (P62699 whole entry, looked up): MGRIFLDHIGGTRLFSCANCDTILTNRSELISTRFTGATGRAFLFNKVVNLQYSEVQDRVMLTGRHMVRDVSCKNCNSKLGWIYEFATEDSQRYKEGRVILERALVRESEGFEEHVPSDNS
Sequence of YES1 (P07947 whole entry, looked up): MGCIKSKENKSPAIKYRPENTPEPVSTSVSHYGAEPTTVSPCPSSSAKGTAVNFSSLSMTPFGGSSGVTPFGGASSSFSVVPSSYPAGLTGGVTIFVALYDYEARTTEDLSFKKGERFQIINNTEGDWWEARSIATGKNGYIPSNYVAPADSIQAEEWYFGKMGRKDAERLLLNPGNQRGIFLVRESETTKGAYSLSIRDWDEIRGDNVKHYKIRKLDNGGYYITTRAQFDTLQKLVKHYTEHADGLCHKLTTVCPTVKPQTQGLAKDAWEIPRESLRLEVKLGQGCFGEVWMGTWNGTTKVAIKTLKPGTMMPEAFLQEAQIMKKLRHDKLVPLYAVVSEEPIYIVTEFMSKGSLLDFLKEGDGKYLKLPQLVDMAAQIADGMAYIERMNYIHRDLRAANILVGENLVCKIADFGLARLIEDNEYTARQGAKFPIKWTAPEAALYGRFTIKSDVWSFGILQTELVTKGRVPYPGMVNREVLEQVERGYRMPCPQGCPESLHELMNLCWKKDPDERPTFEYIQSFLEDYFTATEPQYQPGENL
Sequence of YIPF5 isoform 3 (Q969M3 whole entry, looked up, canonical isoform): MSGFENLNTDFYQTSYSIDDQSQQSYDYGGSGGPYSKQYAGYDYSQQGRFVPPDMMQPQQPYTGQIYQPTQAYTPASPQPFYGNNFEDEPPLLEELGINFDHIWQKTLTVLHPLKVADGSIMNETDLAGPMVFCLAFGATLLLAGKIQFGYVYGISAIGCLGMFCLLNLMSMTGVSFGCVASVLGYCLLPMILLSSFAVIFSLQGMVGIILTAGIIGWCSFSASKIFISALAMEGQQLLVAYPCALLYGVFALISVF
Sequence of YBX1 (P67809 whole entry, looked up): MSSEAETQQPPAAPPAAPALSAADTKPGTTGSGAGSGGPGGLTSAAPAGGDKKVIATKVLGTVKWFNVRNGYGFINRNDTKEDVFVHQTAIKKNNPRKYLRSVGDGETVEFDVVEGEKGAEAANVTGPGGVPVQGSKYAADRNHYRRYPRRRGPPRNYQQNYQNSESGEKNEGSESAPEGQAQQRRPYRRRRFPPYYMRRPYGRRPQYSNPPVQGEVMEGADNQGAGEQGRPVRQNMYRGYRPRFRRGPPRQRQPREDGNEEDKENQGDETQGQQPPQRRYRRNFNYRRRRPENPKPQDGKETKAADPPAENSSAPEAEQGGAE
Sequence of YLPM1 (P49750 whole entry, looked up): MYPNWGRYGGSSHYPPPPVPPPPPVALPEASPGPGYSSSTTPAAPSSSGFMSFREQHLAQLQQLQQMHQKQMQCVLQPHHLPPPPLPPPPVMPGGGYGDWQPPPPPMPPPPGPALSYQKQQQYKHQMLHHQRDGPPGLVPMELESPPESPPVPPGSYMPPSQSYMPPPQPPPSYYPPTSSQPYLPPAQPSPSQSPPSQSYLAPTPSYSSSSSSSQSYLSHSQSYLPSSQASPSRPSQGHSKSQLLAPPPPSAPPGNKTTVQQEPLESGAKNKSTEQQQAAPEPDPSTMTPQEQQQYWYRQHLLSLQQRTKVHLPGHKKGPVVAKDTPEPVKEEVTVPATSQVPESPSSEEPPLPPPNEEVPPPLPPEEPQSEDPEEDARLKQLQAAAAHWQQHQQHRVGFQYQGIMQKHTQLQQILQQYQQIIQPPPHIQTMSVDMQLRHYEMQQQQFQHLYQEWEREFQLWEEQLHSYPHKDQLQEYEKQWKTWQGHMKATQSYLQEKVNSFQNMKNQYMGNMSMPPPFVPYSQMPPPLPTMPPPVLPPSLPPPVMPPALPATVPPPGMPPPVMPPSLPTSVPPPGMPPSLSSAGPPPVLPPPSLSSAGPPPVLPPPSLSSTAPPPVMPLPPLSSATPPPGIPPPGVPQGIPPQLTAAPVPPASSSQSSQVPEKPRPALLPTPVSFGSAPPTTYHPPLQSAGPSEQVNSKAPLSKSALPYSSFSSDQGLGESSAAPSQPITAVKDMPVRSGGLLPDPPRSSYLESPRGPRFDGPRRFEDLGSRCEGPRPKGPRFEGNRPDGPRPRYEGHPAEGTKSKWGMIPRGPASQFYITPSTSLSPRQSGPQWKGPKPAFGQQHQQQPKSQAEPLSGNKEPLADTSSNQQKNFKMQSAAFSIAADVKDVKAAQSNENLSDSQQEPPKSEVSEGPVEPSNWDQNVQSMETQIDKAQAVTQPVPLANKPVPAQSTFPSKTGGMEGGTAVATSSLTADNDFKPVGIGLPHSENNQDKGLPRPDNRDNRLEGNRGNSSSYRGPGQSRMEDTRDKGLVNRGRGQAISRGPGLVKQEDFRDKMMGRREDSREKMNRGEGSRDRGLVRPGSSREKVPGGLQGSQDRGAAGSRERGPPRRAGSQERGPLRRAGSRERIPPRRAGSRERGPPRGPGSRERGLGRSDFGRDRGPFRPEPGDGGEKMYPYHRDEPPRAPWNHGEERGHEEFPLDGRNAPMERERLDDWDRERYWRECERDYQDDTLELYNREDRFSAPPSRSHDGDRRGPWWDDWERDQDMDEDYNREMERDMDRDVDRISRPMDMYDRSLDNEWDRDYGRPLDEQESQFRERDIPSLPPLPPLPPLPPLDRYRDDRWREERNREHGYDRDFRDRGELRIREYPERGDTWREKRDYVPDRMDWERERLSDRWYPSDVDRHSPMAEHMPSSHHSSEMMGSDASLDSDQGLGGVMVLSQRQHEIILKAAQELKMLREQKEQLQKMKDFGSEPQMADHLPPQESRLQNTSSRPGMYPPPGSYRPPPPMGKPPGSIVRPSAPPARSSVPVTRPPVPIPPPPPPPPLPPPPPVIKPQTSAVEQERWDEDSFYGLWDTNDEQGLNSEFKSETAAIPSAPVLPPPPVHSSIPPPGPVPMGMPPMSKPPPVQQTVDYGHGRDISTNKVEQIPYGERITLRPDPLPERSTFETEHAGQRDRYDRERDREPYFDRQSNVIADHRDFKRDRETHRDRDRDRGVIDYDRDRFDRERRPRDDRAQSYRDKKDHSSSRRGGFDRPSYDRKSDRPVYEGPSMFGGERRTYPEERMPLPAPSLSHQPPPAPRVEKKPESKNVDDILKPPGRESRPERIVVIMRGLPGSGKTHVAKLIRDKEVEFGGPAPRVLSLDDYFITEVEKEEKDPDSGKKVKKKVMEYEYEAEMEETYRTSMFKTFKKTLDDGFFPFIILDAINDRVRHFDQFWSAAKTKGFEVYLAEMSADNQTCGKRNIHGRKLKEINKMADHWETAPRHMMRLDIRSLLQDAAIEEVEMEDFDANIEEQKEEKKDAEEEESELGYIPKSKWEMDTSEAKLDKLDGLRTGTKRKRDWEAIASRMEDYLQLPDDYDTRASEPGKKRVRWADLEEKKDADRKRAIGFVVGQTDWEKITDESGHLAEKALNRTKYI
Sequence of YAE1 (Q9NRH1 whole entry, looked up): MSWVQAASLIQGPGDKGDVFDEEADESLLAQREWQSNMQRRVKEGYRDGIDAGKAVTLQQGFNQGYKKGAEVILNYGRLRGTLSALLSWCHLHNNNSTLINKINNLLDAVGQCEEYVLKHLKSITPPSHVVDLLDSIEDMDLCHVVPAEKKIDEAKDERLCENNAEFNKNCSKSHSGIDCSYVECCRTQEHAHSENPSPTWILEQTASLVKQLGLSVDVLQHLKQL
Sequence of YIPF4 (Q9BSR8 whole entry, looked up, canonical isoform): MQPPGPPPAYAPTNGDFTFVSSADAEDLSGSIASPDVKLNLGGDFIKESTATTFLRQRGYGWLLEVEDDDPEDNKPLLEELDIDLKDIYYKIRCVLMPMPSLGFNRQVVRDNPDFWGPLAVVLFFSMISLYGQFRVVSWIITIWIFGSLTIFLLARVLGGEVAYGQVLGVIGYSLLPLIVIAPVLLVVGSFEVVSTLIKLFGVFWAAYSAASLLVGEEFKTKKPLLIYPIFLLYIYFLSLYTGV

In the case of `Oc1cc(-c2nc(-c3ccccc3)[nH]c2-c2ccncc2)ccc1Cl`, the log2 fold change in the experiment with YAE1 is -0.015; in the experiment with YBX1 it was -0.053; with YES1, -0.112; in the experiment with YIPF4, -0.054; with YIPF5 isoform 3, -0.05; with YIPF6, -0.041. In addition, the log2 fold change was -0.024 in the experiment with YLPM1, -0.02 in the experiment with YOD1 and 0.213 with YPEL5.

`CC1=C(C(=O)Nc2cc3cn[nH]c3cc2F)C(c2ccc(C(F)(F)F)cc2)CC(=O)N1` (centres undefined): the log2 fold change is -0.001 with YAE1; 0.044 with YBX1; -0.012 with YES1; -0.019 with YIPF4; -0.007 with YIPF5 isoform 3; 0.055 with YIPF6. Besides, the log2 fold change with YLPM1 is -0.01; in the experiment with YOD1, 0.023; with YPEL5, 0.058.

In the case of `Cc1ccc(NC(=O)c2cccc(C(C)(C)C#N)c2)cc1Nc1ccc2ncn(C)c(=O)c2c1`, the log2 fold change with YAE1 was 0.056; with YBX1 it was 0.041; with YIPF4, 0.013; with YIPF5 isoform 3, 0.042; in the experiment with YIPF6 it was -0.131; in the experiment with YLPM1, -0.095. Moreover, the log2 fold change with YOD1 was 0.067; with YPEL5, -0.131.

Turning to `Cc1cc(Nc2cc(CN3CCOCC3)c3nc(C)c(Cc4ccc(Cl)cc4F)n3n2)n[nH]1` [gandotinib], the log2 fold change with YAE1 is 0.007; in the experiment with YBX1, 0.334; with YES1 it was -0.447; in the experiment with YIPF4 it was -0.086; with YIPF5 isoform 3, -0.1; in the experiment with YIPF6, -0.019. The log2 fold change with YLPM1 is -0.117; in the experiment with YOD1 it was -0.149; with YPEL5 it was -0.095.

Turning to `CNCc1ccc(-c2[nH]c3cc(F)cc4c3c2CCNC4=O)cc1` [rucaparib], the log2 fold change in the experiment with YAE1 is -0.078; with YBX1, 0.253; with YES1 it was 0.169; with YIPF4, -0.028; with YIPF5 isoform 3, 0; with YIPF6, 0.055. For the same molecule, the results for the log2 fold change with YLPM1, in the experiment with YOD1 and in the experiment with YPEL5 were -0.07, -0.041 and 0.002, respectively.

For `CCN(CC)Cc1ccc2cc(COC(=O)Nc3ccc(C(=O)NO)cc3)ccc2c1` [givinostat], the log2 fold change was -0.017 in the experiment with YAE1; -0.056 with YBX1; 0.016 with YES1; -0.048 in the experiment with YIPF4; -0.053 in the experiment with YIPF5 isoform 3; -0.028 with YIPF6. Also, the log2 fold change with YLPM1 was 0.061; with YOD1, 0.024; with YPEL5, -0.009.

`NC(=O)Nc1cc(-c2cccc(F)c2)sc1C(=O)N[C@H]1CCCNC1`: the log2 fold change is -0.023 with YAE1; 0.025 with YBX1; 0.066 with YIPF4; 0.023 with YIPF5 isoform 3; -0.081 with YIPF6; -0.023 in the experiment with YLPM1. In addition, the log2 fold change is -0.079 with YOD1 and 0.114 with YPEL5.

As to `O=C1NC(=O)C(c2cnc3ccccn23)=C1c1cn2c3c(cc(F)cc13)CN(C(=O)N1CCCCC1)CC2`, the log2 fold change in the experiment with YAE1 is -0.02; in the experiment with YBX1, 0.126; with YES1, 0.011; with YIPF4, -0.087; with YIPF5 isoform 3, 0.032; in the experiment with YIPF6, 0.01. Besides, the figures for the log2 fold change in the experiment with YLPM1, with YOD1 and with YPEL5 were 0.026, -0.079 and -0.064, respectively.

As to `O=C(O)c1ccc2c(c1)nc(Nc1cccc(Cl)c1)c1ccncc12` [silmitasertib], the log2 fold change with YAE1 was -0.009; in the experiment with YBX1, 0.125; in the experiment with YES1, 0.004; with YIPF4, -0.006; in the experiment with YIPF5 isoform 3 it was 0; with YIPF6, 0.02. The log2 fold change is -0.009 with YLPM1, 0.021 in the experiment with YOD1 and 0.116 with YPEL5.

For the molecule `CNC(=O)c1ccccc1Nc1nc(Nc2ccc(N3CCOCC3)cc2OC)ncc1Cl`, the log2 fold change with YAE1 was -0.002; with YBX1, 0.01; in the experiment with YES1, -0.623 (active); with YIPF4, 0.062; in the experiment with YIPF5 isoform 3, 0.088; in the experiment with YIPF6, -0.006. The log2 fold change with YLPM1 is -0.006; with YOD1 it was 0.011; in the experiment with YPEL5, 0.08.

Take `CN1CCN(c2nc(C3=C(c4c[nH]c5ccccc45)C(=O)NC3=O)c3ccccc3n2)CC1` [sotrastaurin]: the log2 fold change with YAE1 was 0.074; with YBX1, 0.016; with YIPF4 it was 0.113; in the experiment with YIPF5 isoform 3 it was 0.034; with YIPF6, -0.648 (active); with YLPM1, 0.021. Further, the log2 fold change is 0.034 with YOD1 and -0.102 with YPEL5.

Consider `C[C@@H](N)c1ccc(C(=O)Nc2ccnc3[nH]ccc23)cc1`, for which the log2 fold change with YAE1 was 0.1; with YBX1 it was 0.28; with YES1, 0; with YIPF4, -0.089; with YIPF5 isoform 3, -0.077; with YIPF6 it was -0.013. Further, the log2 fold change is -0.037 with YLPM1, -0.04 with YOD1 and 0.163 in the experiment with YPEL5.

On to `COc1cccc2cc(-c3nc([C@H]4CC[C@H](C(=O)O)CC4)n4ncnc(N)c34)[nH]c12`, for which the log2 fold change is 0.016 in the experiment with YAE1; -0.091 in the experiment with YBX1; -0.256 with YES1; 0.06 with YIPF4; 0.017 with YIPF5 isoform 3; 0.02 with YIPF6. Further, the log2 fold change with YLPM1 was 0.053; in the experiment with YOD1, 0.011; in the experiment with YPEL5, -0.142.
